Screening data from PubChem BioAssay.
Not all results are given here.
aSyn UTR act = Activators via SNCA 5'UTR binding, MLPCN; alpha-synuclein 5'UTR reporter, activators screen; activity score, % (tested at 7.5 µM), hits read low; 7.1% of 300,000 active; AID 1814, 2009; in the data active = activity score below about -60%
* = called active by the depositor.

COc1ccc(CSc2nnc(SCc3ccc([N+](=O)[O-])cc3)s2)cc1 was read as aSyn UTR act -121.6*.
COc1cc(C2Nc3cc(Cl)c(S(N)(=O)=O)cc3S(=O)(=O)N2)ccc1OCc1ccccc1 (stereo not drawn) was read as aSyn UTR act -147.0*.
For COc1cc(NC(=O)Cn2ncc(Cl)c(Cl)c2=O)c(C)cc1[N+](=O)[O-] the results were aSyn UTR act 121.4.
For Cc1cccc(S(=O)(=O)N/N=c2\sc3ccccc3n2C)c1 the results were aSyn UTR act -175.3*.
`COc1ccc(/C=N/n2c(N)nc(-c3ccccc3)c2-c2ccccc2)cc1` gave aSyn UTR act -62.6*.
Cc1ccccc1/C=N/Nc1ncnc2nc[nH]c12 was read as aSyn UTR act -71.2*.
For O=C(/C=C/c1ccc(OC(F)F)cc1)Nc1cccc(S(=O)(=O)NC2=NCCCCC2)c1 the results were aSyn UTR act -71.8*.
Screening Cc1nc2ccc(NC(=S)NCc3ccccc3)cc2nc1C returned aSyn UTR act -80.3*.
Screening COc1ccc2c(=O)c3c(=O)n(-c4ccccc4)c(-c4ccc(C)cc4)nc3oc2c1 returned aSyn UTR act -79.4*.
For CCCc1ccc2oc(C(=O)N3CCC(O)CC3)c(C)c2c1 the results were aSyn UTR act -89.2*.
Screening CCc1ccc(NC(=O)c2onc(C)c2Cl)cc1 returned aSyn UTR act -181.9*.
COc1ccc2c(c1)C(=O)c1ccccc1CO2 was read as aSyn UTR act -242.4*.
`CCOc1ccc(OCc2cccc(C(=O)N3CCCCCC3)c2)cc1` gave aSyn UTR act 76.0.
For O=C(Nc1ccc(N2CCOCC2)cc1)c1cn2ccccc2n1 the results were aSyn UTR act 65.5.
`COC(=O)c1c(-c2ccc(F)cc2)csc1NC(=O)c1ccco1` gave aSyn UTR act -128.7*.
`COc1ccc2nc(Nc3nc(C)c(C(C)=O)s3)sc2c1` gave aSyn UTR act -186.3*.
Cc1cc(C)n2cc(-c3ccc(Cl)cc3)c(C(=O)O)c2n1 was read as aSyn UTR act -98.6*.
Screening CC(/C=N/NC(=O)c1ccc(Cn2cc([N+](=O)[O-])cn2)o1)=C\c1ccccc1 returned aSyn UTR act -75.0*.
`COc1ccc(CCn2c(=N)c(C(=O)N3CCN(C)CC3)cc3c(=O)n4ccccc4nc32)cc1` gave aSyn UTR act -65.3*.
Fc1ccc(/C=N/Nc2nc3ccccc3[nH]2)cc1F was read as aSyn UTR act -159.1*.
`C=C(C)CNC(=S)N/N=C/c1ccc(N2CCOCC2)cc1` gave aSyn UTR act -64.3*.
COc1cc2c(cc1OC)CN(c1ccc(C(F)(F)F)cn1)CC2 was read as aSyn UTR act -156.5*.
`N/C(=N\c1nc2ccccc2o1)NC(=O)c1ccccc1F` gave aSyn UTR act -198.3*.
Screening Cc1cc(N2CCOCC2)nc2cc(O)ccc12 returned aSyn UTR act -136.4*.
O=S(=O)(c1cccc(-c2nnc(SCc3nc4ccccc4s3)o2)c1)N1CCOCC1 was read as aSyn UTR act -186.6*.
Screening Cc1ccc(C(=O)CSc2nnc(C)s2)cc1 returned aSyn UTR act -85.0*.
`COc1cc(NC(=O)c2ccccc2Cl)ccc1NC(=O)c1ccco1` gave aSyn UTR act -194.6*.
O=c1[nH]c2ccccc2nc1-c1cccs1 was read as aSyn UTR act -152.1*.
Screening O=C(CC(=O)c1ccccc1)Nc1ccccc1C(F)(F)F returned aSyn UTR act -63.4*.
O=c1c(C=NCCCO)c(-c2ccccc2)[nH]n1-c1nc2ccccc2s1 was read as aSyn UTR act 59.9.
Screening Fc1ccccc1/C=N/Nc1ncnc2nc[nH]c12 returned aSyn UTR act -62.5*.
CN(c1ccccc1)S(=O)(=O)c1cccc(NC(=O)c2cc3ccccc3oc2=O)c1 was read as aSyn UTR act -106.0*.
For O=C(NC(=S)Nc1nc(-c2ccccc2)cs1)c1ccco1 the results were aSyn UTR act -77.0*.
For Cc1ccc(-c2cc(-c3ccc(C)cc3O)[nH]n2)cc1 the results were aSyn UTR act -160.0*.
Screening CCN(Cc1ccccc1)c1ccc(/C=N/N=C(N)N)cc1 returned aSyn UTR act 93.9.
Cc1cc(=O)oc2cc(NC(=O)c3cccc(S(C)(=O)=O)c3)ccc12 was read as aSyn UTR act -97.1*.
Screening COc1ccc(NC(=O)c2cc(-c3ccccc3)on2)cc1 returned aSyn UTR act -77.2*.
Cn1cc(/C=C2/SC(=O)N(c3ccccc3)C2=O)c2ccccc21 was read as aSyn UTR act -221.4*.
`COc1ccc(NC(=O)Nc2ccc3c(c2)CCC3)cc1` gave aSyn UTR act -149.0*.
COc1ccc(/C=C2\CCC(C3CCCC3)C2=O)cc1OC (stereo not drawn) was read as aSyn UTR act -74.8*.
Screening COc1ccc(C)cc1-n1nnnc1SCc1nc2ccccc2s1 returned aSyn UTR act -147.9*.
O=C(Nc1ccc2nccnc2c1)Nc1ccccc1Cl was read as aSyn UTR act -89.9*.
For Cc1cccc(NC(=O)Nc2ccc(Br)cc2)n1 the results were aSyn UTR act -126.8*.
`O=C(Nc1cc(Br)ccc1O)c1cc(-c2ccc3c(c2)OCO3)on1` gave aSyn UTR act -108.4*.
Screening CCCC(=O)NC(c1ccc(C(C)C)cc1)c1ccc2cccnc2c1O (stereo not drawn) returned aSyn UTR act 83.1.
For O=C(Nc1cc2c(cc1Cl)OCCCO2)c1ccccc1 the results were aSyn UTR act -151.4*.
O=C(NC(=S)Nc1ccc2oc(-c3cccnc3)nc2c1)c1cccc(Cl)c1 was read as aSyn UTR act -115.0*.
Screening N#C/C(C(=O)N1CCCCC1)=C1\Nc2ccccc2S1 returned aSyn UTR act -103.8*.
For CC(C)/C(=N\NC(=O)Nc1ccccc1)c1ccccc1 the results were aSyn UTR act -69.6*.
`Cc1cccc(-n2nnc(C(=O)Nc3ccc(F)cc3)c2N)c1` gave aSyn UTR act -195.7*.
`CN(C(=O)c1ccc(NC(=O)c2ccco2)cc1)c1ccccc1` gave aSyn UTR act -75.6*.
Screening COC(=O)CCS(=O)(=O)c1nc(-c2ccccc2)cc(C(F)(F)F)n1 returned aSyn UTR act -73.2*.
For Cc1cc2[nH]c3c(c[n+](C)c4ccccc34)c2cc1C the results were aSyn UTR act 101.2.
For Cc1ccc(NC(=O)c2cccnc2)cc1C the results were aSyn UTR act -104.4*.
`O=C(O)Cn1cc(/C=c2/sc3nc4ccccc4n3c2=O)c2ccccc21` gave aSyn UTR act -162.3*.
`COc1cccc(/C=N/Nc2nc3ccccc3[nH]2)c1OC` gave aSyn UTR act -106.2*.
`Nc1ccccc1C(=O)NNC(=O)C(=O)/C=C(\O)c1ccccc1` gave aSyn UTR act -138.9*.
For O=C(N=Nc1c(O)[nH]c2ccc(Br)cc12)c1cc(-c2cccs2)nc2ccccc12 the results were aSyn UTR act 81.4.
CCCCNC(=O)c1cc(-c2ccc(OC)cc2)on1 was read as aSyn UTR act -143.6*.
For Cc1cccc(Oc2coc3cc(OC(=O)c4cncc(Br)c4)ccc3c2=O)c1 the results were aSyn UTR act -73.1*.
For Cc1ccc(CS(=O)(=O)c2ncc(Cl)c(C(=O)Nc3ccc(OC(F)F)cc3)n2)cc1 the results were aSyn UTR act 61.4.
`O=C(NNC(=O)c1ccccc1F)c1cccc(-n2cccc2)c1` gave aSyn UTR act -73.9*.
CCOC(=O)c1c(C)n(-c2ccc(C)cc2)c2ccc(OCC(O)CNCC3CCCO3)cc12 (stereo not drawn) was read as aSyn UTR act 75.5.
For CC(C)(C)n1nc(-c2ccc(Cl)cc2)c2c(N)ncnc21 the results were aSyn UTR act 104.6.
`CCCC(=O)NC(c1ccccc1Cl)c1ccc2cccnc2c1O` (stereo not drawn) gave aSyn UTR act 68.3.
Cn1c(/C=C/c2ccc(Br)cc2)c([N+](=O)[O-])c(=O)n(C)c1=O was read as aSyn UTR act -199.3*.
